Laboratory results: PubChem BioAssay (NCATS)
Inconclusive results are not listed. Values without a mark were called inactive. Activity calls are given as the source filed them. Calls follow the shape of the full dose curve.
% is scaled to controls: 0 for no effect and ±100 for the full control effect; potency is read from the fitted curve at half-maximal effect.

Test: Primary qHTS for Vero E6 cytotoxicity: counterscreen for inhibitors of SARS-S pseudo-typed particle cell entry (AID 1479150)
Details: cell viability; series mostly up to 57.1 µM; activity change, negative = cytotoxicity: at the top concentration
With `CCNC1(c2cccs2)CCCCC1=O` (stereo not drawn) the “outcome” value was “inactive”.
For `C[C@]12CCC(=O)C=C1C=C[C@@H]1[C@@H]2CC[C@@]2(C)[C@H]1CC[C@@]2(O)CCC(=O)O`, the “activity change, negative = cytotoxicity” value was -0.393%.
In the case of `CCCC(=O)OC(C(Cl)(Cl)Cl)P(=O)(OC)OC` (stereo not drawn), the “outcome” value is reported as “inactive [at 114 µM]”.
For `O=C1C2CC=CCC2C(=O)N1SC(Cl)(Cl)Cl` (stereo not drawn), the Potency was 20 µM (active).
With `C[C@@H]([C@H](O)c1ccccc1)N(C)C` the “outcome” value was “inactive”.
With `FC(F)OC(F)(F)C(F)Cl` (stereo not drawn) the “activity change, negative = cytotoxicity” value was 4.23%.
In the case of `CC(N)Cc1ccc(O)cc1` (stereo not drawn), the “outcome” value is reported as “inactive”.
In the case of `ClC1C(Cl)C(Cl)C(Cl)C(Cl)C1Cl` (stereo not drawn), the “activity change, negative = cytotoxicity” value is reported as 0.622%.
In the case of `CCNCC(O)c1cccc(O)c1` (stereo not drawn), the “outcome” value is reported as “inactive”.
For `CC(=O)O[C@H]1CC[C@H]2[C@@H]3CCC4=CC(=O)CCC4=C3C=C[C@]12C`, the “activity change, negative = cytotoxicity” value was -6.59%.
For `COC([CH2][Hg])CNC(=O)c1ccccc1OCC(=O)O` (stereo not drawn), the Potency was 3.55 µM (active).
With `NCC(O)c1cccc(O)c1` (stereo not drawn) the “outcome” value was “inactive”.
For `Cn1sc(Cl)cc1=O`, the “outcome” value was “inactive”.
In the case of `CC[C@H]1CN2CC[C@H]1C[C@@H]2[C@@H](O)c1ccnc2ccc(OC)cc12`, the “activity change, negative = cytotoxicity” value is reported as -1.86%.
For `CC[C@H](C)[C@H]1O[C@]2(C=C[C@@H]1C)C[C@@H]1C[C@@H](C/C=C(\C)[C@@H](O[C@H]3C[C@H](OC)[C@@H](O[C@H]4C[C@H](OC)[C@@H](O)[C@H](C)O4)[C@H](C)O3)[C@@H](C)/C=C/C=C3\CO[C@@H]4[C@H](O)C(C)=C[C@@H](C(=O)O1)[C@]34O)O2`, the “outcome” value was “inactive”.
In the case of `CCCCNCC(O)c1ccc(O)cc1` (stereo not drawn), the “activity change, negative = cytotoxicity” value is reported as 2.71%.
In the case of `CCC1(CC)C(=O)NC(=O)N(C)C1=O`, the “activity change, negative = cytotoxicity” value is reported as -2.85%.
In the case of `O=[N+]([O-])c1ccccc1`, the “activity change, negative = cytotoxicity” value is reported as -4.55%.
With `O=[N+]([O-])c1cc(I)c(O)c(I)c1` the “outcome” value was “inactive”.
In the case of `C[N+]1(C)CCCCC1COC(=O)C(O)(c1ccccc1)c1ccccc1` (stereo not drawn), the “activity change, negative = cytotoxicity” value is reported as 3.16%.
For `O=C(C[C@@H]1NCCC[C@H]1O)Cn1cnc2cc(Br)c(Cl)cc2c1=O`, the “outcome” value was “inactive”.
With `CC1CCC(C(C)C)C(OC(=O)c2ccccc2N)C1` (stereo not drawn) the “activity change, negative = cytotoxicity” value was -11.7%.
With `O=C/C=C/c1ccccc1` the “outcome” value was “inactive”.
With `C=CC[C@]1(O)CC[C@H]2[C@@H]3CCC4=CCCC[C@@H]4[C@H]3CC[C@@]21C` the “activity change, negative = cytotoxicity” value was -6.62% [at 114 µM].
With `COc1cc2c(cc1OC)[C@@]13CCN4CC5=CCO[C@H]6CC(=O)N2[C@H]1[C@H]6[C@H]5C[C@H]43` the “outcome” value was “inactive”.
With `CCOc1ccc2c3c1O[C@H]1[C@@H](O)C=C[C@H]4[C@@H](C2)N(C)CC[C@@]341` the “outcome” value was “inactive”.
In the case of `CC(C)(O)[C@@H]1[C@H]2OC(=O)[C@@H]1[C@]1(O)C[C@H]3O[C@]34C(=O)O[C@H]2[C@]14C`, the “outcome” value is reported as “inactive”.
For `CCC1(C)CC(=O)NC(=O)C1`, the “activity change, negative = cytotoxicity” value was 3.99% [at 114 µM].
With `CCC(=O)O[C@@](Cc1ccccc1)(c1ccccc1)[C@@H](C)CN(C)C` the “activity change, negative = cytotoxicity” value was 0.333%.
In the case of `C[C@]12CC[C@H]3[C@@H](CCC4=C(O)C(=O)CC[C@@H]43)[C@@H]1CC[C@@H]2OC(=O)CCC1CCCC1`, the “outcome” value is reported as “inactive”.
With `C[C@@H](CO)NC(=O)[C@@H]1C=C2c3cccc4[nH]cc(c34)C[C@H]2N(C)C1` the “activity change, negative = cytotoxicity” value was 4.95%.
In the case of `CCOC(=O)c1ccccc1C(=O)OCC`, the “activity change, negative = cytotoxicity” value is reported as 2.58%.
For `CCN(CC)C(=O)N[C@H]1C[C@@H]2c3cccc4[nH]cc(c34)C[C@H]2N(C)C1`, the “activity change, negative = cytotoxicity” value was -4.5%.
With `O=C1C[C@@H]2OCC=C3CN4CC[C@]56c7ccccc7N1[C@H]5[C@H]2[C@H]3C[C@H]46` the “outcome” value was “inactive”.
In the case of `CC[N+](C)(CC)CCOC(=O)C(O)(c1ccccc1)c1ccccc1`, the “outcome” value is reported as “inactive”.
With `COc1ccc(OC)c(C(O)C(C)N)c1` (stereo not drawn) the “outcome” value was “inactive”.
With `O=[N+]([O-])C(Br)(CO)CO` the “activity change, negative = cytotoxicity” value was -16.9%.
For `O=C(NCNC(=O)NC1C(=O)NC(=O)N1CO)NC1C(=O)NC(=O)N1CO` (stereo not drawn), the “activity change, negative = cytotoxicity” value was -9.2%.
